# Data taken from PMC5540273 (PLoS ONE, 2017).
# Tests used:
# Conditions in all cases: concentration: 1 μM, replicates: in singlicate; n = 1
# PIP5K1A = tested on: PIP5K1A
# PIP5K1C = tested on: PIP5K1C
# PIP5K2B = tested on: PIP5K2B
# PIP5K2C = tested on: T1, PIP5K2C
# T1 construct: gene PIP4K2C
# PKAC-alpha = tested on: T2, PKAC-alpha
# T2 construct: gene PRKACA
# PKAC-beta = tested on: T3, PKAC-beta
# T3 construct: gene PRKACB
# PKMYT1 = tested on: PKMYT1
# PKN1 = tested on: PKN1
# PKN2 = tested on: PKN2
# PLK1 = tested on: PLK1
# PLK2 = tested on: PLK2
# PLK3 = tested on: PLK3
# PLK4 = tested on: PLK4
# PRKCD = tested on: PRKCD
# PRKCE = tested on: PRKCE
# PRKCH = tested on: PRKCH
# PRKCI = tested on: PRKCI
# PRKCQ = tested on: PRKCQ
# PRKD1 = tested on: PRKD1
# PRKD2 = tested on: PRKD2
# 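Further: KINOMEscan kinase panel screen.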
SMILES,%Inh (PIP5K1A) [%],%Inh (PIP5K1C) [%],%Inh (PIP5K2B) [%],%Inh (PIP5K2C) [%],%Inh (PKAC-alpha) [%],%Inh (PKAC-beta) [%],%Inh (PKMYT1) [%],%Inh (PKN1) [%],%Inh (PKN2) [%],%Inh (PLK1) [%],%Inh (PLK2) [%],%Inh (PLK3) [%],%Inh (PLK4) [%],%Inh (PRKCD) [%],%Inh (PRKCE) [%],%Inh (PRKCH) [%],%Inh (PRKCI) [%],%Inh (PRKCQ) [%],%Inh (PRKD1) [%],%Inh (PRKD2) [%]
Cn1cc(-c2[nH]c3cc(NC(=O)[C@H](N)C4CCCCC4)cc4c3c2C=NNC4=O)cn1,33,52,82,41,70,63,2,88,90.5,0,68,36,99.9,45,79,53,59,78,0,0
Cc1ccc(C(=O)Nc2ccc(Nc3ccnc4cc(-c5nccs5)ccc34)cc2O)cc1.Cl [GW494702],0,9,0,28,0,0,0,0,0,1,0,0,98.4,0,16,5,2,13,0,2
Cl.c1ccc(-c2ccc3c(Nc4ccc5[nH]ncc5c4)ccnc3c2)nc1 [GW440137],18,30,0,55,0,0,0,15,0,0,0,0,7,4,5,0,17,0,3,12
CCc1ccc(-c2ccc3c(c2)-c2c(cnn2C)S(=O)(=O)N3C)cc1,0,24,0,77,0,12,30,2,0,0,4,2,14,0,17,0,2,23,0,14
COc1ccc(Nc2nccc(NCCNC(=O)c3cc4ccccc4s3)n2)cc1 [GSK1379896],0,48,22,24,0,0,0,0,0,7,0,0,0,0,2,0,25,9,0,0
CCn1c(-c2nonc2N)nc2c(C#CC(C)(C)O)nc(OC[C@H](N)c3ccccc3)cc21 [GSK943949],0,90.8,0,0,98,97.7,19,90.8,19,0,0,0,19,96.2,75,97.9,20,82,7,17
O=C(Nc1n[nH]c2cc(-c3ccoc3)ccc12)C1CC1 [SB-738481],28,0,18,0,0,2,0,0,22,3,3,12,10,4,12,0,0,0,0,0
O=C(Nc1cccc(-c2nn3ncccc3c2-c2ccnc(Nc3ccccc3)n2)c1)c1c(F)cccc1F [GSK198271],0,0,11,27,5,2,7,8,0,3,55,82,1,0,8,16,9,48,27,20
Cc1ccc(C)c(NC(=O)NC2CCN(c3ccnc(Nc4ccc(F)cc4)n3)C2)c1 (stereo not drawn) [GSK1379720],0,65,38,47,0,0,5,0,0,0,0,0,0,0,15,0,13,0,0,0
